# Screening data: PubChem, National Center for Advancing Translational Sciences (NCATS)
# TDP1 cell noCPT: qHTS for Inhibitors of human tyrosyl-DNA phosphodiesterase 1 (TDP1): qHTS in cells in absence of CPT | DT40 Tdp1-/- hTDP1 cells, no CPT, ATP luminescence, 48 h | Potency, µM (titrated, usually from 46.2 µM), for inactives: top-dose activity change, negative = growth inhibition, usual class: inhibitors | 420,000 compounds, 15% hits | AID 686978, 2013; also: nearly all actives have a fitted effect of over 55% in size
#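 Growth kinetics read by CellTiter-Glo luminescence after ≥48 hr at 37 °C. Cells: DT40 Tdp1-/- stably carrying human TDP1, 400 per well, compound exposure in the absence of CPT (DMSO vehicle).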
# KB-V1 cytotox: kills drug-selected multidrug resistant KB-V1 cells; KB-V1 MDR cells viability, CellTiter-Glo, 72 h; Potency, µM (highest dose often 46.1 µM), actives largely listed as cytotoxic; 400,000 compounds, 3.4% hits; AID 1347076; also: nearly all actives have a fitted effect of over 60% in size
#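 qHTS viability screen in drug-selected KB-V1 MDR cells: 72 h compound treatment at 37 degrees C, ATP luminescence end point.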
# HT1080 IDH1KD tx: toxicity to HT-1080 IDH1 knockdown cells (counter line); HT-1080 IDH1 knockdown viability, ATP luminescence, 48 h; Potency, µM (doses to about 46.1 µM), for the others: at the highest dose activity, negative = toxicity, usual class: cytotoxic; 360,000 compounds, 2% hits; AID 686971;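 also: 0% = DMSO wells and -100% = cell-free medium wells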
#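 Luminescent ATP read-out (CellTiter-Glo, 10 min at room temperature) after 48 h compound exposure at 37 °C gave viability of IDH1-knockdown HT-1080 cells. Activity was normalised to DMSO and cell-free wells, then fitted as concentration-response curves.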
# DT40 TDP1 CPT: growth inhibition of DT40 Tdp1-/-;hTDP1 cells with camptothecin (screen for TDP1 inhibitors) | Potency, µM (titrated, usually from 46.2 µM), inactives show at the highest dose activity change, negative = growth inhibition, hits mostly inhibitors | chicken DT40 Tdp1-/-;hTDP1 cells + 20 nM CPT, ATP luminescence, 48 h | 420,000 compounds, 12% hits; also: nearly all actives have a fitted effect of over 55% in size
#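 Cell growth measured by CellTiter-Glo luminescence after a minimum 48 h, 37 C compound exposure with 20 nM CPT in Tdp1-knockout DT40 cells stably expressing hTDP1, seeded 400/well; qHTS titration format.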
# HT1080NT lethal: kills 2HG-producing HT-1080-NT fibrosarcoma cells | HT-1080-NT fibrosarcoma viability, CellTiter-Glo ATP luminescence, 48 h | AID 686970 | Potency, µM (top dose mostly 46.1 µM), without a hit: top-dose activity, negative = less viability, hits mostly cytotoxic | 360,000 compounds, 1.6% hits;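 also: NT is the 2HG producing partner of a matched IDH1 knockdown line; 0% = DMSO-treated cells and -100% = media-only wells without cells; nearly all actives have a fitted effect of over 55% in size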
#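 Fibrosarcoma NT cells, 750 per well in 5% FBS RPMI, were exposed to compound for 48 hours. Viability: CellTiter-Glo luminescence.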
# KB-3-1 tox: kills parental KB-3-1 adenocarcinoma cells; KB-3-1 viability, CellTiter-Glo ATP luminescence, 72 h; Potency, µM (highest dose often 46.1 µM), hits mostly cytotoxic; 400,000 compounds, 1.4% hits; AID 1347075; also: nearly all actives have a fitted effect of over 60% in size
#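 72 h, 37 °C compound treatment of KB-3-1 parental cells; CellTiter-Glo added, 10 min, luminescence read. Data corrected against DMSO-only plates and normalized before curve fitting.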
# * hit, by the source's call; i = inactive; ? = inconclusive; · = not tested or not shown; ! = not confirmed by another sample; [ ] = dose if it differs, or a comment. The list is not random: actives were taken first. Their share in the collection is about 19%. Calls follow the shape of the dose curve; as a rule, active = well fitted curve in the direction sought with a large enough effect; inconclusive = small, poorly fitted or top-dose-only effect, or another doubt; inactive = no such curve, though single readings can be large; an effect the other way counts as inactive or inconclusive. Unless noted, % is scaled to controls: 0 for no effect and ±100 for the full control effect; potency is read from the fitted curve at half-maximal effect.
SMILES,TDP1 cell noCPT,KB-V1 cytotox,HT1080 IDH1KD tx,DT40 TDP1 CPT,HT1080NT lethal,KB-3-1 tox
CCOc1ccccc1C(=O)OCC(=O)Nc1cccc(S(=O)(=O)N2CCCC2)c1,21µM*,i,-1%,21µM*,-3%[9.24 µM],i
O=C(O)c1ccc(S(=O)(=O)c2ccc3c(c2)C(=O)N(NC(=O)c2ccc(O)cc2)C3=O)cc1,20%,i,4%,10%,4%,i
CCCN(CCC)CCCNC(=O)c1cn(CC)c2ccc(S(=O)(=O)N3CCc4ccccc4C3)cc2c1=O,18µM*,i,3%,21µM*,-9%,i
COc1ccc(CNC(=O)Nc2cccc(C(F)(F)F)c2)cc1OC,9.2µM*,i,-7%,?,1%,i
O=C(COC(=O)c1ccc2c(c1)S(=O)(=O)N=C1CCCCCN12)NCc1cccs1,5%,i,4%,-23%,3%,i
CCOc1cc(/C=N/Nc2nc3ccccc3[nH]2)cc(Br)c1OCC(=O)N(C)C,13µM*,?,?,10µM*,?,?
O=C(CN1CCN(Cc2ccc(F)cc2)C1=O)NCc1ccc(F)cc1,-14%,i,·,-27%,·,i
Cc1ccc(N(CC(=O)NCCc2ccc(Cl)cc2)S(=O)(=O)N(C)C)cc1,?,i,·,?,·,i
Nc1ccc2c(c1)C(=NO)c1ccccc1-2,8.2µM*,i,-2%,18µM*,0%,i
CCS(=O)(=O)c1ncc(Cl)c(C(=O)Nc2ccccc2OC)n1,1µM*,?,?,1µM*,-17%,2.6µM*
CCS(=O)c1ccccc1C(=O)OCC(=O)N1CCC(c2ccccc2)=N1 (centres undefined),?,?,0%,?,-9%,i
CCOC(=O)/C=C1\CN(C(C)c2ccccc2)S(=O)(=O)c2ccccc21 (centres undefined),-26%,i,-3%,-29%,0%,i
O=C(CC1C(=O)NCCN1Cc1ccc(-c2ccccc2)cc1)NC1CCC1 (centres undefined),15µM*,i,-13%,-28%,-12%,i
CC(C)c1ccc(COc2ccc(C(=O)N3CCOCC3)cc2)cc1,23µM*,?,-19%,?,-12%,i
O=C(NCc1cccnc1)c1ccc(N2CCOCC2)c([N+](=O)[O-])c1,16µM*,i,1%,?,9%,i
CCOC(=O)[C@]12CCC=C1N(Cc1cccc3ccccc13)C(=O)[C@H](CC(=O)NCCCCc1ccccc1)C2,16µM*,16µM*,-19%,23µM*,-18%,?
CC(CCc1ccccc1)NC(=O)Cn1ncc2c3ccccc3n(Cc3ccc(F)cc3)c2c1=O (centres undefined),?,i,·,?,·,i
CC1(C(=O)Nc2cccc(C#N)c2)CCN1C(=O)Cc1ccc(-c2ccccc2)cc1 (centres undefined),2.6µM*,i,?,4.1µM*,?,i
CCN(CC)S(=O)(=O)c1ccc(Nc2ccc(-c3ccc4c(c3)OCCO4)nn2)cc1,?,i,1%,5.2µM*,?,i
COc1ccc(N2CCN(c3c(S(=O)(=O)c4ccccc4)cnc4ccc(OC)cc34)CC2)cc1,18µM*,i,3%,23µM*,-4%,i
COc1ccc(OC)c(C=Cc2ccc([N+](=O)[O-])cc2)c1,?,i,-1%,-12%,-16%,i
COc1cccc(C2=NOC(C(=O)NCc3cccs3)C2)c1 (centres undefined),15µM*,?,21µM*,21µM*,?,?
COc1cccc2c1Oc1ncccc1N(c1ccc(C(=O)NCc3cccc(C)c3)s1)C2,?,i,·,?,·,i
c1cncc(OC2CCN(Cc3ccc4c(c3)CN(Cc3nc5ccccc5s3)CCO4)CC2)c1,-13%,·,·,5%[9.04 µM],·,·
C#CCn1cc(/C=N/Nc2nc3ccccc3[nH]2)c2ccccc21,?,i,?,?,16µM*,i
SMILES,TDP1 cell noCPT,KB-V1 cytotox,HT1080 IDH1KD tx,DT40 TDP1 CPT,HT1080NT lethal,KB-3-1 tox
COc1ccc(OC)c(/C=C/C(=O)Nc2ccc(C(=O)OCCC(C)C)cc2)c1,18µM*,i,·,18µM*,·,i
CN(CC(=O)Nc1ccc(Cl)c(C(F)(F)F)c1)C(=O)c1cn2ccccc2n1,10µM*,?,-1%,13µM*,1%,i
CCS(=O)(=O)Nc1cc2c3c(c1)CCC(=O)N3CCC2,-14%,i,-5%,11%,-3%,?
CCC/C=C/c1ccc(CN2C(C(C)C)C(=O)N(Cc3cn(CCOCOC)nn3)CCS2(=O)=O)cc1 (centres undefined),?,i,2%,?,10%,i
C#CCOCCOCCOCCNc1nc(N2CCN(C(=O)[C@H]([C@@H](C)CC)n3cc([C@@H](N)Cc4ccc(O)cc4)nn3)CC2)nc(N2CCN(C(=O)[C@H](Cc3cc4ccccc4[nH]3)n3cc([C@@H](N)CC(C)C)nn3)CC2)n1,?,i,5%,23µM*,6%,i
Cc1ccc(C)c(OCCC(=O)NCCc2ccc(Cl)cc2)c1,?,i,-1%,-27%,2%,?
Cc1ccc(NC(=O)COC(=O)c2ccccc2OCC(=O)Nc2ccc(Br)cc2)c(C)c1,?,i,·,?,·,i
Cc1ccc(Nc2nc3nonc3nc2Nc2cccc(C(F)(F)F)c2)cc1Cl,0.46µM*,·,·,0.52µM*,·,·
Cc1ccccc1C(=O)N1CC/C(=N\OS(=O)(=O)O)c2ccc(Cl)cc21,-3%,·,·,-24%,·,·
CC(=O)Nc1cc(-c2cccc(F)c2)cn2c(-c3ccc(S(C)(=O)=O)cc3)cnc12,21µM*,i,-12%,?,-6%,i
O=C(C1CCC(Cn2c(=O)c3sccc3n(Cc3ccccc3)c2=O)CC1)N1CCOCC1 (centres undefined),?,i,·,?,·,?
COc1cc(C2c3cc4c(cc3OC(NNC(N)=O)C2C)OCO4)cc(OC)c1OC (centres undefined),1.3µM*,7.3µM*,?,1.3µM*,1.3µM*,0.52µM*
